RAD54 branch: RAD54 (human) branch migration inhibition; AID 602329; inhibition, % at 10.4 µM; 360,000 tested, 0.14% active; Q92698; RAD54 Holliday junction branch migration, FAM/BHQ fluorescence;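 active = mean normalized replicate activity at least 40 and at least half of replicates scoring 40 or more; inconclusive = only one of the two criteria met; inactive = mean below 40 and under half of replicates reaching 40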;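 also: 0% = median of neutral control wells and 100% = median of positive control wells; inhibitors cause a drop in the FAM fluorescence signal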
PREPL inhibitor: human PREPL enzyme inhibition; 320,000 tested, 0.68% active; Q4J6C6; inhibition, % at 5.96 µM; recombinant PREPL, fluorescence polarization activity-based probe; AID 2751; in the data active = inhibition above about 43%;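 also: 0% = enzyme with DMSO and 100% = wells lacking enzyme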
MIN6 prolif: inducers of beta-cell replication in MIN6 cells | MIN6 cells proliferation, ATPlite luminescence, 48 h; cells starved in 0.2% serum; 100% = growth in 10% serum | proliferation, % at 10 µM | 330,000 tested, 0.29% active | AID 2380;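 active = compounds whose signal lies at least 3.5 SD above the mean of all wells on their plate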;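 also: 0% = DMSO-treated cells in low-serum medium and 100% = 10% serum control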
FID counter: displaces DNA intercalator in HCV helicase counter-screen; DNA fluorescent intercalator displacement, fluorescence; 290,000 tested, 0.17% active; inhibition, % at 7.9 µM; in the data active = inhibition above about 37%;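 also: 0% = vehicle and 100% = reference compound; higher means more ethidium bromide displaced from hairpin DNA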
UBC13 inh: human UBC13 polyubiquitination inhibition; UBC13 polyubiquitin chain formation, TR-FRET; AID 485273; inhibition, % at 20 µM; 330,000 tested, 0.47% active; P61088; in the data active = inhibition above about 45%, passing the limit was not always enough; inconclusive = no clear call, values can overlap the other calls
Target sequence (P61088 whole entry, looked up): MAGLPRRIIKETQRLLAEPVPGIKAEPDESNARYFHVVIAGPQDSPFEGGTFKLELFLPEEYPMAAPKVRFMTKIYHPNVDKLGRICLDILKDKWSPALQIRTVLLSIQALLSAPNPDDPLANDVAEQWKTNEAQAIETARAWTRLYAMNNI
RAD52 anneal inh: inhibitors of human RAD52 DNA annealing | P43351 | inhibition, % at 18.7 µM | 360,000 tested, 0.46% active | recombinant RAD52 DNA annealing, FRET fluorescence;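 active = every replicate showing at least 50% inhibition; inconclusive = mean inhibition at least 50% but not in every replicate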
Target sequence (P43351 whole entry, looked up): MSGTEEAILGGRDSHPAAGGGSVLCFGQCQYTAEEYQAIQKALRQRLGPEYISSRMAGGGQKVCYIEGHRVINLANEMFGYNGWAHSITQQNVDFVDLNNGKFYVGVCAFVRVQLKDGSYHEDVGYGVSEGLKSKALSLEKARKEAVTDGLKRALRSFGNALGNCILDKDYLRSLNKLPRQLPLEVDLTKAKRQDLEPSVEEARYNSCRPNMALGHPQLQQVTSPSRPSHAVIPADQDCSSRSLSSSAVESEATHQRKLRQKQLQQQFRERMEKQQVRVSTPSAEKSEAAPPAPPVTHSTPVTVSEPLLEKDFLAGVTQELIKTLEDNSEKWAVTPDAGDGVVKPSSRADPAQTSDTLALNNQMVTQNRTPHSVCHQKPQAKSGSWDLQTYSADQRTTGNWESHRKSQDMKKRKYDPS
Casp3 UBC13 ctr: caspase-3 inhibition (UBC13 counter-screen); inhibition, % at 20 µM; Recombinant caspase-3, Caspase-Glo 3/7 luminescence, 60 min; AID 488856; 1,400 tested, 4% active; shares compounds with UBC13 inh;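 active = mean inhibition across replicates above about 26%, limit read from the data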;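 also: plate controls were DMSO with caspase-3 for no effect and DMSO wells lacking enzyme for full effect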
UBC13 confirm: human UBC13 polyubiquitin inhibition, confirmed; shares compounds with UBC13 inh; UBC13 polyubiquitination, TR-FRET, biochemical; inhibition, % at 10 µM; 1,400 tested, 68% active; AID 488859; in the data active = inhibition above about 45%; inconclusive = no clear call, values can overlap the other calls
Numbers without * were called inactive; ? = inconclusive; / = not tested or not shown. Sampled rows, rich in hits. Any-hit rate of the full collection: about 1.3%.

SMILES	RAD54 branch	PREPL inhibitor	MIN6 prolif	FID counter	UBC13 inh	RAD52 anneal inh	Casp3 UBC13 ctr	UBC13 confirm
C[C@@H]1CN([C@@H](C)CO)C(=O)c2cc(-c3ccc(F)cc3)cnc2O[C@@H]1CN(C)C(=O)CN(C)C	9	/	/	/	/	-3	/	/
Cc1cccc(NC(=S)N=Nc2c(O)[nH]c3ccccc23)c1	/	29	-6	-4	60*	/	2	76*
CCC(=O)N[C@@H]1CC[C@@H](CCn2cc(C3CC3)nn2)O[C@@H]1CO	0	/	/	/	/	4	/	/
O=C(NCCCN1CCN(c2ccc(F)cc2)CC1)C1CCCN(c2ncnc3c2nc2n3CCCCC2)C1 (stereo not given)	6	28	-2	16	83*	3	1	107*
NC(=S)N=Nc1c(O)n(Cc2ccc(Br)cc2)c2ccccc12	/	0	-6	8	46*	/	-2	38
C/C(=N/NC(=O)COc1ccc(C(C)(C)C)cc1)c1ccc(N2CCOCC2)cc1	-1	/	/	/	/	3	/	/
COCc1cc(=O)[nH]c(Nc2nc3ccccc3o2)n1	10	-11	-2	-12	81*	/	43*	81*
CCOC(=O)c1c(C)n(CCOc2ccccc2)c2ccc(O)cc12	-6	-5	-4	-21	11	-1	/	/
CCCCCCCCCCOC(=O)Cn1c(COc2ccccc2OC)[n+](C)c2ccccc21	42	-50	-4	46*	64*	75*	1	68*
Cc1ccc2c(c1)c(N=NC(N)=S)c(O)n2Cc1ccccc1	-3	2	-3	2	79*	-13	0	46*
COc1ccc(Nc2cc(C(=O)NCCCN3CCOCC3)c3ccccc3n2)cc1OC	-4	-2	-1	32	5	/	/	/
Cc1cccc(C)c1NC(=O)Cn1c(=O)n(CCCC(=O)NC2CCN(Cc3ccccc3)CC2)c(=O)c2ccccc21	-9	18	0	8	85*	-20	-2	105*
CN1CCN(C(=O)C[C@@H]2CC[C@@H]3[C@H](COc4ccc(NC(=O)C5CCCC5)cc4C(=O)N3C)O2)CC1	/	/	/	/	/	-13	/	/
COc1ccc(-c2sc(Nc3ccccc3)n[n+]2-c2ccc(F)cc2)cc1Br	-2	14	5	-17	-2	-53	/	/
C[C@@H]1CCCCO[C@@H](CN(C)C(=O)Nc2ccc(C(F)(F)F)cc2)[C@@H](C)CN([C@H](C)CO)C(=O)c2cc(NC(=O)CCCCCC(=O)Nc3ccccc3N)ccc2O1	-3	/	/	/	/	10	/	/
CCOc1cc(/C=N/Nc2nc(N3CCCC3)nc(N3CCCC3)n2)ccc1O	10	6	3	-21	1	/	/	/
C[C@@H]1CN([C@@H](C)CO)C(=O)c2cc(NC(=O)CCCN(C)C)ccc2O[C@@H](C)CCCCO[C@H]1CN(C)CC1CCCCC1	-3	/	/	/	/	15	/	/
CCOC(=O)c1c(C(C)(C)C)oc2ccc(O)cc12	/	7	4	-16	55*	/	-5	54*
COc1ccc(N(C(=O)c2snc(C(N)=O)c2N)C(C(=O)NC2CCCCC2)c2ccc(C)o2)cc1 (stereo not given)	-1	-3	-1	-31	60*	-2	3	55*
O=C(OCCc1cc2ccccc2c(=O)o1)N1CCOCC1	-1	16	-2	/	9	5	/	/
CC1=CC(C)(C)n2c(O)c(N=NC(N)=S)c3cc(C)cc1c32	9	1	-5	-16	57*	/	-3	52*
CCCCCc1cc(=O)oc2c(C(CCN3CCCC(C)C3)c3cc(OC)c(OC)c(OC)c3)c(OC)cc(OC)c12 (stereo not given)	2	4	-9	/	67*	/	0	40
CNC(=O)C[C@@H]1CC[C@H]2[C@@H](COc3ccc(NC(=O)NC(C)C)cc3C(=O)N2C)O1	5	/	/	/	/	/	/	/
C[C@@H]1CCCCO[C@@H](CN(C)CC2CC2)[C@H](C)CN([C@@H](C)CO)C(=O)c2cc(NC(=O)Nc3ccc4c(c3)OCO4)ccc2O1	7	/	/	/	/	35	/	/
O=C(c1ccccn1)N1C[C@H]2[C@@H](c3ccccc31)[C@H](CO)N2C(=O)C1CCCCC1	0	/	/	/	/	-5	/	/
SMILES	RAD54 branch	PREPL inhibitor	MIN6 prolif	FID counter	UBC13 inh	RAD52 anneal inh	Casp3 UBC13 ctr	UBC13 confirm
CC(=O)c1ccccc1OCC(O)CN1CCN(CCN2C(=O)c3cccc4cccc(c34)C2=O)CC1 (stereo not given)	/	5	0	12	54*	24	-2	60*
Nc1c2c(nc3ccccc13)CCCC2	16	3	0	1	-5	4	/	/
CO[C@H]1CN(C)C(=O)c2ccc(NC(=O)Nc3cc(Cl)cc(Cl)c3)cc2OC[C@H](C)NC[C@@H]1C	/	/	/	/	/	37	/	/
COc1ccc(-n2nc(C(=O)NCc3ccco3)c3c4ccccc4n(C)c3c2=O)cc1	/	7	1	-1	39	-3	/	/
Cc1cc(-c2csc(N)n2)c(C)n1-c1ccc(Cl)c(Cl)c1	/	20	-5	-3	-2	-4	/	/
CCCCCCCCCC[N+](C)(C)CC/C=C1/c2ccccc2Sc2ccc(Cl)cc21	30	40	-5	19	107*	/	-2	119*
COCC#Cc1ccc([C@@H]2[C@@H](CO)N3CCCCN(C(=O)CN(C)C)C[C@H]23)cc1	13	/	/	/	/	26	/	/
C[C@@H]1CN([C@H](C)CO)C(=O)Cc2cc(N(C)C)ccc2O[C@@H]1CN(C)C(=O)Nc1cccc2ccccc12	4	/	/	/	/	3	/	/
Cc1ccc(-c2nnc3c(C(F)(F)F)nc4ccccc4n23)cc1	/	5	-3	-1	52*	/	-4	?
NC(=O)C1CCN(CC(=O)Nc2ccccc2Sc2ccc(Cl)cc2)CC1	-1	1	0	-1	14	1	/	/
CC(C)(C)OC(=O)[C@H](CCCCN)NC(=O)c1[nH]cnc1C(=O)N[C@@H](Cc1ccccc1)C(=O)OCc1ccccc1	2	-25	-4	/	72*	/	2	69*
Oc1ccc(C[C@@H]2CNCCN2CCC23CC4CC(CC(C4)C2)C3)cc1	1	4	-8	/	58*	-15	-3	25
CCOc1ccc(N(C(=O)c2snc(C(N)=O)c2N)C(C(=O)NC2CCCC2)C(C)C)cc1 (stereo not given)	-3	21	0	-35	70*	-4	5	78*
O=S(=O)(Nc1nc2ccccc2[nH]1)c1ccc(Cl)cc1	5	0	-3	-2	52*	/	-2	49*
COc1ccccc1C(=O)Nc1c2c(nn1-c1cccc(C)c1C)CS(=O)(=O)C2	6	-1	2	-12	46*	/	-2	41
Clc1ccc(C2Nc3cccc4cccc(c34)N2)c(Cl)c1	6	/	/	/	/	7	/	/
